Source: PubChem (National Center for Advancing Translational Sciences (NCATS))
IL1B secr inh: qHTS for Inhibitors of Inflammasome Signaling: IL-1-beta AlphaLISA Primary Screen. THP-1 LPS/ATP IL-1B secretion, AlphaLISA, 16 h; stronger effect = lower value. actives 4.7% (n = 360,000). activity change, % at 57.5 µM; in the data active means activity change below about -50%; inconclusive means mostly about -30% to -49%; further: on the % scale 0 is the no-effect control and ±100 the full control effect
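Secreted IL-1B measured by AlphaLISA bead assay after 16 h compound exposure of THP-1 cells; compounds (final up to 57.5 uM) added 1 h before LPS (250 ng/mL) and ATP (1.25 mM) stimulation; lower signal means less secretion.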
ATXN2 expr inh: Primary qHTS for Inhibitors of ATXN expression | AID 1745845, 2022 | actives 0.72% (n = 360,000) | Potency, µM (doses to about 57 µM), for the others: at the highest dose activity change, negative = inhibition, most hits filed as inhibitors | HEK-293 ATXN2-luciferase reporter, luminescence, 24 h; further: potency means the concentration at half of the fitted maximal effect; on the % scale 0 is the no-effect control and ±100 the full control effect; nearly all actives have a fitted effect of over 55% in size
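ATXN2-luciferase reporter cells (luciferase flanked by upstream and downstream ATXN2 gene portions) were treated 24 h at 37 °C with compounds at up to 57 uM. SteadyGlo luminescence gave expression; GF-AFC fluorescence gave viability.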
USP1 inh: Inhibitors of USP1/UAF1: Primary Screen; Ubiquitin carboxyl-terminal hydrolase 1 (Homo sapiens), O94782; recombinant USP1/UAF1, Ub-Rhodamine cleavage fluorescence; Potency, µM (titrated, usually from 57.1 µM), for inactives: at the top dose activity change, negative = inhibition, actives largely listed as inhibitors; actives 0.23% (n = 390,000); AID 743255, 2014; further: potency means the concentration at half of the fitted maximal effect; on the % scale 0 is the no-effect control and ±100 the full control effect; nearly all actives have a fitted effect of over 60% in size
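High-throughput fluorogenic screen: 1nM USP1/UAF1 complex, Ub-Rho substrate 150nM final, 50mM HEPES pH 7.8 with 0.5mM EDTA, 0.1 mg/ml BSA, 1mM TCEP and 0.01% Tween-20.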
USP2a block: qHTS Assay for Inhibitors of Ubiquitin-specific Protease USP2a Using CHOP2 as the Reporter | Ubiquitin carboxyl-terminal hydrolase 2 (Homo sapiens), O75604 | USP2 core, Ub-CHOP2 coupled fluorogenic reporter, 485/531 | Potency, µM (titrated, usually from 38.3 µM), for inactives: top-dose activity change, negative = inhibition, hits mostly inhibitors | actives 0.01% (n = 330,000) | AID 463254, 2010;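 further: potency means the concentration at half of the fitted maximal effect; plate controls were DMSO wells for no effect and full inhibition by NEM control for full effect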
Target sequence (O75604 whole entry, looked up): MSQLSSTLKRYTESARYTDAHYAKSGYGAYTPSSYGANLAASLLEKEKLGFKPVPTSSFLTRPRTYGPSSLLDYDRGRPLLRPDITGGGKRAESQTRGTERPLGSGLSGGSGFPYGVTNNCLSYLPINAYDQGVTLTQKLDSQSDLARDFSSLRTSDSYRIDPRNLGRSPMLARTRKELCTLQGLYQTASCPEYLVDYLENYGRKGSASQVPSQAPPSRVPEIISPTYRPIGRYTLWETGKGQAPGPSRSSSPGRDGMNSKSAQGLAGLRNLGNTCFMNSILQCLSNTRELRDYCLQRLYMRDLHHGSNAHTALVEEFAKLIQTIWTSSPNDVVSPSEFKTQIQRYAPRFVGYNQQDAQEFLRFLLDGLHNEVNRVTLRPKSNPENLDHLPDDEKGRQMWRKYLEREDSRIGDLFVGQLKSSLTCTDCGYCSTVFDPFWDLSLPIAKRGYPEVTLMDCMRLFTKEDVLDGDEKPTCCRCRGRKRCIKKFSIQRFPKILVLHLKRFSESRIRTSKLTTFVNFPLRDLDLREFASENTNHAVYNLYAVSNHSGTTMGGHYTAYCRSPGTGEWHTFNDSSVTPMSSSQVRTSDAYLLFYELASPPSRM
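Deubiquitinase activity read as fluorescence (485/531 nm) after Ub-CHOP2 cleavage activates the enterokinase reporter on its substrate; USP2 core 10nM, Ub-CHOP2 and substrate 25nM each, 30min compound preincubation then 60min RT; data normalized to NEM, curves fitted.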
ATXN viability: Viability Counterscreen for Primary qHTS for Inhibitors of ATXN expression | Potency, µM (top dose mostly 56.7 µM), usual class: cytotoxic | S2 cells (HEK-293 line with an ATXN2-luciferase reporter) viability, CellTiter-Fluor protease fluorescence, 24 h | actives 0.49% (n = 400,000); further: potency means the concentration at half of the fitted maximal effect; nearly all actives have a fitted effect of over 40% in size
Starred values were filed as active, the others as inactive; i = inactive; u = inconclusive; x = no result shown; [ ] = another dose, or the depositor's remark. Rows were chosen to be rich in hits. Some 4.8% of all compounds tested hit in one or more screens of this group. Unless noted, the call rests on the fitted dose curve; in most records, active means well fitted curve in the direction sought with a large enough effect; inconclusive means small, poorly fitted or top-dose-only effect, or another doubt; inactive means no such curve, though single readings can be large; an effect the other way counts as inactive or inconclusive.

SMILES	IL1B secr inh	ATXN2 expr inh	USP1 inh	USP2a block	ATXN viability
N#C[C@H]1C[C@H]2C[C@@H]2N1C(=O)[C@@H](N)C12CC3CC(CC(O)(C3)C1)C2	x	u	x	x	i
Nc1ccc(-c2nc3cc(N)ccc3o2)cc1	-53.5*	-19.6%	4.8%	-0.3%	i
COc1ccc(NC(=S)N2CCCN(Cc3cccc(Cl)c3)C2)cc1	-64.0*	-15.9%	-14.7%	1.2%	i
Cn1nnnc1Sc1ncnc2scc(-c3cccc(Br)c3)c12	x	8.91µM*	x	1.1%	14.1µM*
Cc1ccccc1NC(=O)CSc1nnc(COc2ccc(Cl)cc2)o1	x	10.0%	-8.5%	x	i
CC1(C)OC(=O)Nc2ccc(Br)cc21	x	18.6%	x	x	i
CCc1ccc(C(=O)c2cn(CC(=O)Nc3ccc4c(c3)OCO4)c3ccc(F)cc3c2=O)cc1	x	0.7%	-7.9%	x	u
O=S(=O)(c1ccccc1)N(CC1CO1)c1ccccc1 (centres undefined)	-23.1	-1.0%	-19.6%	11.1%	i
COc1ccc(NCc2nc3ccccc3n2CCOc2ccc(C)cc2)cc1	-95.1*	u	-11.3%	-1.9%	u
CCOc1cccc(N)c1	3.2	9.5%	-24.2%	-5.2%	i
O=C1NC(c2ccccc2)N=C2Oc3ccccc3C=C12 (centres undefined)	-53.6*	0.0%	-8.6%	x	i
CC[N+]1(CC)CCC(=C(c2ccccc2)c2ccccc2)C1C (centres undefined)	x	0.1%	x	x	i
Cc1ccc(SCc2ccc(C(=O)N3CCCCC3)cc2)cc1	-10.3	x	-14.6%	-0.3%	u
CCC(C)NCCOCCSc1ccc(Cl)cc1 (centres undefined)	-52.1*	-25.3%	-6.1%	-5.6%	i
O=C(C=Cc1ccccc1)c1ccc([N+](=O)[O-])cc1	-26.9	-13.7%	-7.4%	x	i
COc1ccc(-c2sc3cc(OC)c(OC)cc3c2-c2ccc(O)cc2)cc1	-53.8*	u	-6.6%	-12.6%	u
CC(=O)N1CCCC(c2cc(C(=O)Nc3ccccc3)no2)C1 (centres undefined)	1.9	u	x	x	i
CC1=CC(C)(C)N2C(=O)C(=Nc3ccc(O)cc3)c3cccc1c32	-52.6*	u	3.55µM*	1.9%	x
CCOCCCNC(=O)c1cc2c(=O)[nH]c3ccccc3c2s1	u	8.5%	-19.8%	4.1%	i
CCc1nc2c(OCCn3cccc3)cccn2c1N(C)C(=O)C1CC1	-13.7	-1.9%	x	x	i
CC(C)(C)c1nc2c(s1)CCc1onc(-c3ccc(Cl)cc3)c1-2	37.4	0.7%	-24.1%	0.3%	i
O=C(Nc1nc2c(s1)CCCC2)c1ccc(Br)s1	-93.0*	-23.0%	-9.1%	-0.3%	u
Cc1c(C(=O)NCC(C)(C)N2CCOCC2)cnn1-c1ncc2c(n1)-c1ccccc1CCC2	x	x	x	x	i
O=C(CN1CCC(n2nnc3cc(C(F)(F)F)ccc32)CC1)Nc1ccc2c(c1)OCCO2	-8.8	-16.2%	-20.4%	-0.8%	i
CCOC(=O)c1cccc(-n2c(C)cc(C=O)c2C)c1	15.5	-3.5%	-5.5%	-1.5%	i
SMILES	IL1B secr inh	ATXN2 expr inh	USP1 inh	USP2a block	ATXN viability
O=C(NC1CC1)c1cccc2c1C(=O)c1ccc(N3CCC(Cc4ccccc4)CC3)cc1S2(=O)=O	16.8	u	u	6.5%	x
CCc1ccc(Nc2n[n+](-c3ccccc3)c(-c3c(Cl)cccc3Cl)s2)cc1	-91.8*	10µM*	-19.0%	4.8%	10µM*
COc1ccc(OC)c(C2Nc3c(Cl)ccc(C(=O)O)c3C3C=CCC32)c1 (centres undefined)	-57.4*	-14.2%[11.3 µM]	u	-1.5%	i
CC(C)C(=O)NC(c1cccc([N+](=O)[O-])c1)c1ccc2cccnc2c1O (centres undefined)	84.3	2.67µM*	-13.9%	-0.6%	u
Cc1ccc2c(c1)c(/C=C/c1cc[n+](C)cc1)c(C)n2C	-62.7*	x	22.4µM*	u	i
COc1ccc(NS(=O)(=O)c2ccc3c(c2)n(C)c(=O)n3C)cc1	-70.4*	1.4%	7.3%	0.2%	i
CCCn1c(N2CCC(Cc3ccccc3)CC2)nc2c1c(=O)[nH]c(=O)n2C	-5.2	-3.9%	-12.7%	-0.2%	i
CCCCCCOc1ccc(/C(C)=N/NC2=NCCN2)cc1	-55.7*	x	-17.7%	-1.8%	u
COc1cc(=O)n2c(c1C(=O)N(C)Cc1nonc1C)CCN(Cc1ccccc1Cl)CC2	x	x	x	x	i
Cc1cc(=O)[nH]c2sc(C(=O)N3c4ccccc4CC3C)c(N)c12 (centres undefined)	-59.8*	-16.4%	-12.6%	2.3%	i
CCN(CC)S(=O)(=O)c1ccc(C(=O)N2CC(=O)Nc3ccc(F)cc3C2c2ccccc2)cc1 (centres undefined)	x	-0.8%	0.4%	x	u
CN(CC(=O)Nc1ccc(F)cc1)C(=O)COC(=O)/C=C/c1ccc(OC(F)F)cc1	-87.4*	2.4%	1.4%	0.8%	i
COc1ccc(CCN(C)C(=O)c2cnn(-c3nccc(-c4ccc(C)o4)n3)c2C)cc1OC	x	x	x	x	i
O=C(CN1Cc2ccccc2OC(c2ccsc2)C1)N1CCN(Cc2ccc3c(c2)OCO3)CC1 (centres undefined)	x	x	x	x	i
c1coc(CNc2nc3ccccc3n2CCN2CCOCC2)c1	12.3	4.1%	-7.6%	0.1%	i
C/C(=C\c1ccc(F)cc1)C(=O)c1c(C)cc(C)[nH]c1=O	-20.1	x	-6.6%	0.8%	u
C/C(=N\NC(=S)Nc1ccc(F)cc1)c1ccc2c(c1)OCCO2	-58.4*	15.7%	-4.1%	-1.4%	i
CCN1CCN(C(=O)c2sc3ncnc(NCC4CCCO4)c3c2C)CC1 (centres undefined)	x	x	x	x	i
COC(=O)CN1C(=S)N(c2ccc(OC)cc2)C(=O)/C1=C/c1ccc(N2CCOCC2)cc1	u	1.0%	28.2µM*	7.8%	i
C=CCC[C@H](Cc1ccc(F)cc1)C(=O)OC[C@@H](Cc1c[nH]c2ccccc12)NC(=O)[C@@H](CC=C)CC(=O)N(CCO)Cc1ccccc1	-61.7*	u	13.7%	-2.1%	15.8µM*
Cc1cc(NC2CCCCC2)nc(N2CCOCC2)n1	-20.1	3.8%	-1.9%	-9.8%	i
CC1CCN(C(=O)CN2c3ccc(C(C)C)cc3-c3ccccc3S2(=O)=O)CC1	x	5.8%	-23.1%	x	u
CCOC(=O)c1ccc(N2C(=O)c3n[nH]c(-c4cccs4)c3C2c2cccc(O)c2)cc1 (centres undefined)	x	u	-13.8%	x	28.2µM*
COc1ccc(NC(=S)N(CCCN2CCCC2)Cc2ccco2)cc1	-5.3	-13.8%	-6.1%	2.6%	i
